Rows were chosen to be rich in hits. Some 0.13% of all compounds tested hit in one or more screens of this group.
GLA inh pH 4.5 = blocks human alpha-galactosidase A at pH 4.5. activity change, negative = inhibition, % at 105 µM. 230,000 tested, under 10 active. P06280. purified enzyme, 4-MU-alpha-Gal fluorescence, pH 4.5
Integrin act MD = activators of alpha7 integrin expression for muscular dystrophy | alpha7betagal myoblasts, beta-gal FDG fluorescence, 48 h | Potency, µM (series often up to 38.3 µM), usual class: activators | 350,000 tested, 0.064% active; note: nearly all actives have a fitted effect of over 60% in size
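Alpha7betagal+/- myoblasts (passage 13) were plated 16-24 hr, then exposed to compounds (1:260 dilution of DMSO stock) for 48 hours at 37C. After MPER lysis, β-galactosidase reporter activity was read as FDG fluorescence (ex 480/em 540) after 30 minutes.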
IL2 activator = activates IL-2 in a cell-based reporter assay. IL-2 activation reporter assay, cell-based qHTS; stimulated with anti-CD3/CD4/CD28 beads; in transgenic mouse T cells. activation, % (series mostly up to about 46 µM). 360,000 tested, 0.065% active. AID 652025; in the data active = activation above about 50%; inconclusive = mostly about 30% to 49%
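First, unstimulated transgenic mouse T cells were exposed to compound for 60 min. Next, anti-CD3/anti-CD4-coated beads with anti-CD28 were added. Finally, after 18 h at 37 degrees C, EGFP and DsRed were imaged.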
GLA spleen mod = inhibitors or activators of human alpha-galactosidase in spleen homogenate; 240,000 tested, 0.008% active; P06280; human spleen homogenate, 4MU-alpha-Gal fluorescence, 40 min; AID 2107; Potency, µM (doses to about 80 µM), hits mostly inhibitors
Target sequence (P06280 32-429 limits assumed): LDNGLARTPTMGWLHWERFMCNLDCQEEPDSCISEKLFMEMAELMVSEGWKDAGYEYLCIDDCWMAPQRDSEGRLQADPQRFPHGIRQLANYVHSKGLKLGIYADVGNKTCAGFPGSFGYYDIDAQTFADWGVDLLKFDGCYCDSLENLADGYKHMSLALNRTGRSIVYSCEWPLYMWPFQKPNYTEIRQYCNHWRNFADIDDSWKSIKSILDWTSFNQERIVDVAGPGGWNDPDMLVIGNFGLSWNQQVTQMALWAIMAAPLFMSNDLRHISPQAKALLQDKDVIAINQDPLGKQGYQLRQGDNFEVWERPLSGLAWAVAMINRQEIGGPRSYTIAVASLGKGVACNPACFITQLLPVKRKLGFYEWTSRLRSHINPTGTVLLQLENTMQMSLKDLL
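Inhibition or activation of alpha-galactosidase in human spleen homogenate is scored by 4-MU fluorescence after 40 min at 37C, pH 5.0, with 1 mM substrate. AC50s come from concentration-response fitted to the Hill equation.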
Of the large screens only hits and unclear results are named; the others gave an inactive call. Unless noted, calls come from the whole dose curve; as a rule, active = well fitted curve in the direction sought with a large enough effect; inconclusive = small, poorly fitted or top-dose-only effect, or another doubt; inactive = no such curve, though single readings can be large; an effect the other way counts as inactive or inconclusive.

O=C(O)c1cc2c(ccc3ccccc32)o1	GLA spleen mod 39.8µM
NC(=O)c1cccnc1Oc1ccc(Cl)cc1Cl	Integrin act MD 10µM
O=C(O)CCn1cc(/C=C2/NC(=S)N(c3ccccc3)C2=O)c(-c2ccccc2)n1	Integrin act MD 20µM
CC(=O)c1cc(NC(=O)c2cccc(C(F)(F)F)c2)c(=O)oc1C	none
CCc1cc2c(N=Nc3c(O)[nH]c4ccccc34)ncnc2s1	IL2 activator 68
C=CC1CN2CCC1CC2[C@@H](O)c1ccnc2ccc(OC)cc12 (some centres undefined)	none (no result: Integrin act MD, IL2 activator, GLA spleen mod)
COc1ccc(Cn2nnnc2CN(Cc2cc3ccc(C)cc3[nH]c2=O)C2CCCC2)cc1	IL2 activator 55
CCC1=C[C@@H]2CN(C1)Cc1c([nH]c3ccccc13)[C@@](C(=O)OC)(c1cc3c(cc1OC)N(C)[C@H]1[C@@](O)(C(=O)OC)[C@H](OC(C)=O)[C@]4(CC)C=CCN5CC[C@]31[C@@H]54)C2	none (no result: GLA inh pH 4.5, Integrin act MD, IL2 activator)
Cc1cc(Cl)ccc1Nc1ncccc1C(N)=O	none
N#CCCn1cc(/C=C2\NC(=S)N(c3ccccc3)C2=O)c(-c2ccc(-c3ccccc3)cc2)n1	none
CCCCCCCCN=C(N)c1ccc(C(=O)OCC2CCCCC2)cc1	none (no result: GLA inh pH 4.5, Integrin act MD, IL2 activator)
Clc1ccccc1C1CC(c2ccccc2)=Nc2ccccc2N1 (centres undefined)	Integrin act MD inconclusive, IL2 activator 77
COC(=O)Cn1c2ccc(OC)cc2c2nc3ccccc3nc21	none
O=[N+]([O-])c1ccc(NN=Cc2cccc3ccccc23)nc1	IL2 activator 58 (no result: GLA inh pH 4.5, GLA spleen mod)
CC(C)(C)c1ccc(C(=O)OCC(=O)Nc2sc3c(c2C#N)CCC3)cc1	Integrin act MD 5µM
O=S(=O)(Nc1cc(O)cc2cccnc12)c1ccc(Cl)s1	none (no result: GLA inh pH 4.5, Integrin act MD, IL2 activator)
CC(C)C(=O)Nc1c(C(=O)N2CCN(c3ncccn3)CC2)oc2ccccc12	none (no result: GLA inh pH 4.5, GLA spleen mod)
COc1ccc(C(C(=O)NC2CCCCC2)N(C(=O)c2snc(C(N)=O)c2N)c2ccc(OC)cc2OC)cc1 (centres undefined)	none (no result: GLA inh pH 4.5, GLA spleen mod)
CCOC(=O)c1c(NC(=O)CC2Nc3ccccc3NC2=O)sc(C)c1C (centres undefined)	IL2 activator 157.7
CCOc1ccc(Nc2nc3c(C)cccc3cc2C#N)cc1	IL2 activator 57.5 (no result: GLA inh pH 4.5, GLA spleen mod)
Cc1c(C(=O)O)cccc1-n1c(C)cc(/C=N/Nc2ccc([N+](=O)[O-])cn2)c1C	Integrin act MD 2.8µM
Cc1ccc(CNc2ncnc(N)c2[N+](=O)[O-])cc1	Integrin act MD 10µM
COc1ccc(-c2csc3ncnc(N4CCN(c5ccccc5[N+](=O)[O-])CC4)c23)cc1	Integrin act MD 10µM (no result: GLA inh pH 4.5, GLA spleen mod)
O=c1c2ccccc2c(C=Nc2ccccc2O)c(O)n1-c1nccs1	IL2 activator 63.6
Cc1ccc(/C=C2/NC(=O)N(Cc3ccccc3)C2=O)s1	IL2 activator 159
O=C[C@@H]1CCCN1C(=O)[C@@H]1CCCN1C(=O)OCc1ccccc1	none (no result: GLA inh pH 4.5, Integrin act MD, IL2 activator)
COc1cc(N(C)C)cc(CN(C)CCc2ccc([N+](=O)[O-])cc2)c1O	none (no result: GLA inh pH 4.5, Integrin act MD, IL2 activator)
Cc1ccccc1N=Cc1c(O)n(-c2nccs2)c(=O)c2ccccc12	none
CCCOc1nc(SCCC)nc2c1cnn2-c1ccccc1	Integrin act MD 11.2µM
Cc1sc2ncnc(N=Nc3c(O)[nH]c4ccccc34)c2c1C	none
Cc1ccc(NC(=O)CN2C(=O)N/C(=C/c3ccc(C)s3)C2=O)cc1	IL2 activator 53
Cc1cccc(CN2C(=O)N/C(=C/c3ccc(C)s3)C2=O)c1	none
Cc1sc2ncnc(N/N=C/c3cccc(O)c3)c2c1C	none
CN(C)S(=O)(=O)c1ccc(C(=O)Nc2nc3ccccc3[nH]2)cc1	Integrin act MD 8.9µM
CCOC(=O)/C(C(N)=NCCCO)=C(/O)c1ccccc1	none
Cc1c(C(=O)N2CCCCC2)c(S(=O)(=O)Nc2cccc(Br)c2)c(C)n1C	Integrin act MD 10µM (no result: GLA inh pH 4.5, GLA spleen mod)
CCC(CC)C(=O)Nc1c(C(=O)N2CCN(c3ccccc3)CC2)oc2ccccc12	Integrin act MD 12.6µM (no result: GLA inh pH 4.5, GLA spleen mod)
Clc1ccccc1CSc1cc2c(nn1)-c1ccccc1CC2	none
Cc1cc(NC(=O)c2ccc(Cl)cc2Cl)no1	Integrin act MD 1.41µM (no result: GLA inh pH 4.5, GLA spleen mod)
Cn1ccc(C(=O)Nc2cccnc2Cl)n1	Integrin act MD 10µM (no result: GLA inh pH 4.5, GLA spleen mod)
CCNS(=O)(=O)c1ccc(C)cc1	none (no result: GLA inh pH 4.5, Integrin act MD, IL2 activator)
N#Cc1cccc(NC(=O)CSc2ccc3c4c(cccc24)C(=O)c2ccccc2-3)c1	none
c1ccc(C(OC2CCCN(CCc3ccc4c(c3)OCO4)C2)c2ccccc2)cc1 (centres undefined)	none (no result: GLA inh pH 4.5, Integrin act MD, IL2 activator)
CNc1cc([N+](=O)[O-])ccc1OCc1ccccc1	Integrin act MD 4.47µM
CCC(C)c1cc([N+](=O)[O-])cc([N+](=O)[O-])c1OC(=O)OC(C)C (centres undefined)	none (no result: GLA inh pH 4.5, Integrin act MD, IL2 activator)
CCCSc1nc2c(cnn2-c2ccccc2)c(=O)n1N	none
Cc1cc(NC(=O)Nc2ccc(Cl)cc2)no1	none (no result: GLA inh pH 4.5, GLA spleen mod)
CCOc1ccc(NC(=O)/C(C#N)=C/c2ccc(N3CCCC3)c(C)c2)cc1	IL2 activator 270
Fc1ccc(C2Nc3cccc4cccc(c34)N2)cc1	none (no result: GLA inh pH 4.5, GLA spleen mod)
O=C(CC(c1ccccc1)c1cc(Br)ccc1O)NCCN1CCOCC1 (centres undefined)	GLA spleen mod 39.8µM
CCCn1c(-c2cc(OC)c(OC)c(OC)c2)nc2c1c(=O)[nH]c(=O)n2Cc1ccccc1	Integrin act MD 12.6µM (no result: GLA inh pH 4.5, GLA spleen mod)
C/C(=N\Nc1ncc(Cl)cc1Cl)c1ccccn1	IL2 activator 70.7
COC(=O)C1=NOC2(C=C(Br)C(OC)=C(Br)C2=O)C1 (centres undefined)	none (no result: GLA inh pH 4.5, Integrin act MD, IL2 activator)
CCCn1c(-c2cccc(F)c2)nc2c1c(=O)[nH]c(=O)n2Cc1ccccc1	none (no result: GLA inh pH 4.5, GLA spleen mod)
COc1cc(NS(=O)(=O)c2ccc([N+](=O)[O-])cc2)c2ncccc2c1	none (no result: GLA inh pH 4.5, Integrin act MD, IL2 activator)

From PubChem
